The supplement of paper PMC11219838
A number with no mark means an inactive call.

Test system: Caenorhabditis elegans dauer (daf-2(e1370))
Assay: proportion of mobile C. elegans dauer larvae relative to DMSO control (fraction of DMSO control); higher = more viable, less nematicidal, active = 0.63 or less; extreme values may be limits of the assay
Conditions: 60 µM; 5 days; temperature: 20 °C
In short: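 Synchronized C. elegans larvae were kept for 48 h at 25 °C on MYOB plates seeded with E. coli OP50 to induce dauer formation, and roughly 20 dauers were transferred into each well of a 96-well plate containing liquid NGM. Compound was pinned in to a final concentration of 60 µM with 0.6% v/v DMSO, and the sealed plates were shaken at 200 rpm for 5 days at 20 °C. The fraction of mobile worms was scored under a dissection microscope against DMSO-only wells and averaged across two biological replicates.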

Compound | proportion of mobile C. elegans dauer larvae
c1csc(-c2nnc(-c3cccs3)o2)c1 | 0.786
Cc1ccc(-c2nnc(SCc3ccccc3C)o2)cc1 | 1
Cc1ccc(SCc2nc(-c3cccnc3)no2)cc1 | 0.75
CCCc1ccc(-c2ccc(-c3nc(-c4ccccn4)no3)cc2)cc1 | 1

Test system: Ditylenchus dipsaci
Assay: proportion of mobile D. dipsaci (mixed stage) relative to DMSO control (fraction of DMSO control); higher = more viable, less nematicidal, active = 0.86 or less; extreme values may be limits of the assay
Conditions: 60 µM; 5 days; temperature: 20 °C
In short: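 Mobility, expressed relative to DMSO controls, is the mean of two biological replicates. The test organisms were D. dipsaci grown on pea plants in Gamborg B-5 agar and extracted into water by filter funnel, with about 20 added per well of a 96-well plate in distilled water. Compound was pinned to 60 µM final (0.6% v/v DMSO), plates were sealed and shaken at 200 rpm for 5 days at 20 °C, and mobile worms were scored under a microscope once 2 µL 1 M NaOH had been added.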

Compound | proportion of mobile D. dipsaci
N#Cc1ccc(CSc2nnc(-c3ccco3)o2)cc1 | 1
COc1ccc(-c2noc(-c3ccc(Cl)cc3)n2)cc1 | 1
Cc1ccc(-c2noc(CSc3nc4ccccc4[nH]3)n2)cc1 | 1
CC(=O)c1cccc(NC(=O)CSc2nnc(-c3ccccc3)o2)c1 | 1
CCCC(=O)Nc1ccccc1-c1nc(-c2ccncc2)no1 | 1
COc1ccc(-c2nnc(SCc3cccc(C#N)c3)o2)cc1 | 1
c1ccc(-c2noc(CSc3nc4ccccc4[nH]3)n2)cc1 | 1
CCOc1cc(-c2nc(-c3ccccc3C)no2)cc(OCC)c1OCC | 1
CCc1ccc(OCc2nc(-c3cccc(OC)c3)no2)cc1 | 1
COc1ccc(-c2noc(C34CC5CC(CC(C5)C3)C4)n2)cc1 | 1
CCOc1cc(C#N)ccc1OCc1nc(-c2cccs2)no1 | 1
CCCC(=O)Nc1ccccc1-c1nc(-c2ccccn2)no1 | 1
Cc1ccccc1OCc1nc(-c2cccs2)no1 | 1
CCOc1ccccc1-c1nc(-c2ccc(F)cc2)no1 | 1
Clc1ccc(CSc2nnc(-c3ccccc3)o2)c(Cl)c1 | 1
O=C(CSc1nnc(-c2ccc(Br)cc2)o1)NC1CCCC1 | 1
